CHT allo act – CHT positive allosteric modulators, primary screen, cell-based, membrane potential dye, choline EC20; actives 0.49% (n = 310,000); CHT-expressing cells; active compounds read high; LV-AA mutant CHT in HEK293 cells; B-score at 10 µM;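 active means initial fluorescence not abnormally high and integrated response B-score, plate-corrected, over 3 SD above library mean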
IDE cell activ – human IDE activators in live cells, primary screen, fluorescence polarization, HEK cells, FAbeta-B substrate; FAbeta-B cleavage; 0% vehicle, 100% cell-free pure enzyme wells; activation, % at 5.96 µM; actives 0.073% (n = 340,000); AID 493087, 2011;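 active means activation above the mean of all tested compounds plus 3 SD, set per screening campaign, cut at about 17% in these data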
IDE inh – human IDE inhibitors in live cells, primary screen, fluorescence polarization, HEK cells, FAbetaB substrate; Insulin-degrading enzyme (Homo sapiens), P14735; FAbetaB cleavage; inhibition, % at 5.59 µM; actives 0.41% (n = 320,000); AID 434962, 2010;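 active means percent inhibition above the average of all tested compounds plus 3 SD, set per screening campaign, cut at about 16% in these data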;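 further: IDE supplied by intact live HEK cells; FP after avidin binding of uncleaved biotin substrate so inhibition keeps polarization high; 0% = DMSO wells and 100% = 60 µM reference IDE inhibitor Ii1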
TMEM16A inh – TMEM16A chloride channel inhibitors, primary screen, cell-based, HTS. actives 1.2% (n = 310,000). HEK293 TMEM16A/YFP iodide influx fluorescence, ionomycin. normalized B-score (activity score, 25-100; higher = stronger inhibition) at 10 µM;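 active means ratio plate-corrected score three or more library SD toward inhibition, starting fluorescence score within five deviations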;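 further: score derived from kinetic fluorescence span divided by baseline fluorescence per well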
CHT inh – inhibitors of human choline transporter CHT | CHT-expressing cells, membrane potential dye, choline response; active compounds read low | B-score at 10 µM | actives 0.86% (n = 310,000) | AID 488975, 2010;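 active means B-score over 3 SD under the library average, and starting fluorescence ratio not unusually high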;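 further: choline stimulus applied at its EC90 after an EC20 pre-addition; B-score computed on integrated fluorescence ratio after choline addition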
ANO1 activ – TMEM16A chloride channel activators or potentiators, primary screen, cell-based, HTS. Anoctamin-1 (Mus musculus), Q8BHY3. HEK293 TMEM16A/YFP-H148Q/I152L, iodide quench fluorescence; active compounds read low. B-score at 10 µM. actives 0.3% (n = 340,000);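 active means fluorescence-ratio B-score plate-corrected deviation score at least 3 library SD below zero, with starting fluorescence score within 5 deviations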;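 further: channel opened by trigger with iodide after compound preincubation; score built on the fluorescence ratio of max minus min over baseline; more negative score means more quench and so TMEM16A activation or potentiation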
CHT activ conf – CHT activators, confirmation, cell-based, membrane potential dye, duplicate | CHT-expressing cells, membrane potential dye fluorescence (FDSS); % of choline EC20–EC90 response window; HEK293 expressing CHT LV-AA mutant; choline added at its EC20 | activation, % at 10 µM | AID 504833, 2011 | shares compounds with CHT allo act | actives 91% (n = 2,500);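 active means primary screen active, with duplicate mean activation above negative control mean plus 3 SD, cut at about 11% in these data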
HEK293 MP dye – membrane potential response in parental HEK293 cells, counter-screen for CHT activator project, cell-based, membrane potential dye. shares compounds with CHT allo act. membrane potential dye fluorescence (FDSS); measured after EC20 choline addition. ratio readout change at 10 µM, hits read low. actives 62% (n = 2,500);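 active means duplicate-averaged ratio beyond 3 SD from buffer wells, up or down, though filed actives are nearly all decreases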
* marks the source's active call; other numbers are inactive results; i = inactive; nt = not tested or not shown. Only some compounds are listed: those with a hit (about 2.7% of all), similar ones and a draw of the others.

SMILES	CHT allo act	IDE cell activ	IDE inh	TMEM16A inh	CHT inh	ANO1 activ	CHT activ conf	HEK293 MP dye
COc1cc(Nc2c3c(nc4ccccc24)CCCC3)cc(OC)c1OC	i	8.0	-4.2	i	i	i	44.6*	-48.7*
O=C(N=C1SC2CS(=O)(=O)CC2N1Cc1ccccc1Cl)C1CCCO1 (centres undefined)	i	10.4	0.7	i	i	i	nt	nt
COc1cc(C(=O)Nc2cc(S(=O)(=O)N3CCOCC3)ccc2N2CCN(C)CC2)cc(OC)c1OC	nt	3.6	nt	nt	nt	i	nt	nt
O=C(Cc1ccccc1Cl)Nc1cccc(S(=O)(=O)N2CCCCCC2)c1	nt	-1.7	-0.2	nt	nt	i	nt	nt
CCC(C(=O)NC(CC(=O)O)c1ccc(Cl)cc1)c1ccccc1 (centres undefined)	i	2.7	0.7	i	i	i	nt	nt
CCOC(=O)C(=O)N1CCN(c2nc(-c3ccc(Cl)cc3)cs2)CC1	i	-8.0	8.3	i	i	i	nt	nt
Clc1ccc(-c2c[n+](Cc3cccc(Cl)c3)c3n2CCC3)cc1	8.14*	-2.3	-1.1	i	i	i	69.4*	-53.7*
CCN1CCN(c2nc3c(C)cccn3c(=O)c2C=C(C#N)C#N)CC1	7.28*	3.0	nt	i	i	i	50.0*	-60.7*
COc1cccc(C(=O)Nc2ccc3c(c2)C(=O)N(CC2CCCO2)C3=O)c1 (centres undefined)	i	-0.6	2.8	i	i	i	nt	nt
COc1ccc(-c2nnc3ccc(SCC(N)=O)nn23)cc1OC	i	3.9	-2.7	i	i	i	31.0*	-30.6*
c1ccc(-c2ccccc2OCCCN2CCCCCC2)cc1	i	-2.7	-0.6	i	i	i	nt	nt
O=C1CCN(Cc2ccccc2)C(=O)N1	nt	4.6	nt	nt	nt	i	nt	nt
COc1ccc(-c2cc(C3CCN(c4cc(Cl)nc(N)n4)CC3)[nH]n2)cc1	i	-8.7	11.1	i	i	i	nt	nt
COc1cccc(OCC(O)CN2CCN(CCN3C(=O)c4cccc5cccc(c45)C3=O)CC2)c1 (centres undefined)	i	5.5	4.3	i	i	i	nt	nt
CCOC(=O)N1CCN(CC(O)COCc2ccccc2)CC1 (centres undefined)	i	-1.8	-1.5	i	i	i	nt	nt
COc1ccc(-c2nc3cccc(C)n3c2NCc2ccco2)cc1OC	7.55*	7.8	-0.5	i	i	i	36.0*	-42.3*
Cc1cnc(C(=O)Nc2cc(S(=O)(=O)N3CCOCC3)ccc2N2CCN(C)CC2)cn1	9.7*	2.6	0.5	i	i	i	50.8*	-56.9*
CC(=O)Nc1cccc(C(=O)OCc2csc(CC(=O)Nc3ccccc3C)n2)c1	nt	0.0	-4.3	nt	nt	i	nt	nt
O=C(CN1CCN(Cc2ccccc2Cl)CC1)N/N=C/C=C\c1ccccc1[N+](=O)[O-]	i	-5.8	9.9	i	i	i	nt	nt
COc1cc2c(cc1NC(=O)COCC(=O)O)oc1ccccc12	i	2.9	nt	i	i	i	46.3*	-44.9*

High-throughput results from PubChem.
